From the supplement of paper PMC4466140

molecular target: AgAbp1; test: SPOT peptide array binding signal intensity (averaged, normalized) (arbitrary units (background-subtracted, floor 0; scale differs between SH3 domains)); higher = stronger binding of the SH3 domain to the peptide
Outline: (§1)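 The binding signal is the normalized, background-subtracted spot intensity averaged over replicates; its arbitrary units differ between domains. It was obtained by incubating 10 μg/ml GST-fused SH3 domains from four yeast species overnight at 4°C in TBS-based blocking buffer on cellulose membranes with synthetic 15-mer peptides, cysteines replaced by serines, then detecting with anti-GST antibody, HRP anti-mouse secondary and luminol.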

Row | Binder | SPOT peptide array binding signal intensity
1 | VKPRQLFPIPLNKVD | 5

molecular target: AgBbc1; test: as above
Outline: as §1

Row | Binder | SPOT peptide array binding signal intensity
2 | VKPRQLFPIPLNKVD | ≤ 0

molecular target: AgBem1-D1; test: as above
Outline: as §1

Row | Binder | SPOT peptide array binding signal intensity
3 | VKPRQLFPIPLNKVD | 14.5

molecular target: AgBzz1-D1; test: as above
Outline: as §1

Row | Binder | SPOT peptide array binding signal intensity
4 | VKPRQLFPIPLNKVD | 61

molecular target: AgBzz1-D2; test: as above
Outline: as §1

Row | Binder | SPOT peptide array binding signal intensity
5 | VKPRQLFPIPLNKVD | 40.5

molecular target: AgCyk3; test: as above
Outline: as §1

Row | Binder | SPOT peptide array binding signal intensity
6 | VKPRQLFPIPLNKVD | ≤ 0

molecular target: AgFus1; test: as above
Outline: as §1

Row | Binder | SPOT peptide array binding signal intensity
7 | VKPRQLFPIPLNKVD | 23

molecular target: AgHof1; test: as above
Outline: as §1

Row | Binder | SPOT peptide array binding signal intensity
8 | VKPRQLFPIPLNKVD | 56.2

molecular target: AgHse1; test: as above
Outline: as §1

Row | Binder | SPOT peptide array binding signal intensity
9 | VKPRQLFPIPLNKVD | 60.5

molecular target: AgLsb1; test: as above
Outline: as §1

Row | Binder | SPOT peptide array binding signal intensity
10 | VKPRQLFPIPLNKVD | 1600

molecular target: AgLsb4; test: as above
Outline: as §1

Row | Binder | SPOT peptide array binding signal intensity
11 | VKPRQLFPIPLNKVD | ≤ 0

molecular target: AgMyo5; test: as above
Outline: as §1

Row | Binder | SPOT peptide array binding signal intensity
12 | VKPRQLFPIPLNKVD | 1

molecular target: AgNbp2; test: as above
Outline: as §1

Row | Binder | SPOT peptide array binding signal intensity
13 | VKPRQLFPIPLNKVD | 18

molecular target: AgRvs167; test: as above
Outline: as §1

Row | Binder | SPOT peptide array binding signal intensity
14 | VKPRQLFPIPLNKVD | 5

molecular target: AgSho1; test: as above
Outline: as §1

Row | Binder | SPOT peptide array binding signal intensity
15 | VKPRQLFPIPLNKVD | 8

molecular target: AgSla1-D1-D2; test: as above
Outline: as §1

Row | Binder | SPOT peptide array binding signal intensity
16 | VKPRQLFPIPLNKVD | 1

molecular target: AgSla1-D3; test: as above
Outline: as §1

Row | Binder | SPOT peptide array binding signal intensity
17 | VKPRQLFPIPLNKVD | 8.5

molecular target: CaAbp1-D1; test: as above
Outline: as §1

Row | Binder | SPOT peptide array binding signal intensity
18 | VKPRQLFPIPLNKVD | 98

molecular target: CaAbp1-D2; test: as above
Outline: as §1

Row | Binder | SPOT peptide array binding signal intensity
19 | VKPRQLFPIPLNKVD | 43

molecular target: CaBbc1; test: as above
Outline: as §1

Row | Binder | SPOT peptide array binding signal intensity
20 | VKPRQLFPIPLNKVD | 9

molecular target: CaBem1-D1; test: as above
Outline: as §1

Row | Binder | SPOT peptide array binding signal intensity
21 | VKPRQLFPIPLNKVD | 14

molecular target: CaBzz1-D1; test: as above
Outline: as §1

Row | Binder | SPOT peptide array binding signal intensity
22 | VKPRQLFPIPLNKVD | 110

molecular target: CaBzz1-D2; test: as above
Outline: as §1

Row | Binder | SPOT peptide array binding signal intensity
23 | VKPRQLFPIPLNKVD | 59

molecular target: CaCyk3; test: as above
Outline: as §1

Row | Binder | SPOT peptide array binding signal intensity
24 | VKPRQLFPIPLNKVD | ≤ 0

molecular target: CaFus1; test: as above
Outline: as §1

Row | Binder | SPOT peptide array binding signal intensity
25 | VKPRQLFPIPLNKVD | 138

molecular target: CaHof1; test: as above
Outline: as §1

Row | Binder | SPOT peptide array binding signal intensity
26 | VKPRQLFPIPLNKVD | 2

molecular target: CaHse1; test: as above
Outline: as §1

Row | Binder | SPOT peptide array binding signal intensity
27 | VKPRQLFPIPLNKVD | 3.25

molecular target: CaLsb1; test: as above
Outline: as §1

Row | Binder | SPOT peptide array binding signal intensity
28 | VKPRQLFPIPLNKVD | 0.5

molecular target: CaLsb4; test: as above
Outline: as §1

Row | Binder | SPOT peptide array binding signal intensity
29 | VKPRQLFPIPLNKVD | 7

molecular target: CaMyo5; test: as above
Outline: as §1

Row | Binder | SPOT peptide array binding signal intensity
30 | VKPRQLFPIPLNKVD | 1

molecular target: CaNbp2; test: as above
Outline: as §1

Row | Binder | SPOT peptide array binding signal intensity
31 | VKPRQLFPIPLNKVD | 105

molecular target: CaRvs167; test: as above
Outline: as §1

Row | Binder | SPOT peptide array binding signal intensity
32 | VKPRQLFPIPLNKVD | 54.5

molecular target: CaRvs167-3; test: as above
Outline: as §1

Row | Binder | SPOT peptide array binding signal intensity
33 | VKPRQLFPIPLNKVD | 3

molecular target: CaSho1; test: as above
Outline: as §1

Row | Binder | SPOT peptide array binding signal intensity
34 | VKPRQLFPIPLNKVD | 30

molecular target: CaSla1-D1-D2; test: as above
Outline: as §1

Row | Binder | SPOT peptide array binding signal intensity
35 | VKPRQLFPIPLNKVD | ≤ 0

molecular target: CaSla1-D3; test: as above
Outline: as §1

Row | Binder | SPOT peptide array binding signal intensity
36 | VKPRQLFPIPLNKVD | 3.25

molecular target: ScAbp1; test: as above
Outline: as §1

Row | Binder | SPOT peptide array binding signal intensity
37 | VKPRQLFPIPLNKVD | 71
